Data from the supplement of paper PMC11417369.
± gives the standard deviation of the averaged measurements. In all, about 25,000 sequences were measured (“ln(normalized median fluorescence intensity)”: median about 10, highest 2% from about 12 on). This excerpt belongs to a sample that is enriched for the highest values.

system: PfAP2-G AP2 domain (GST-tagged); experiment: gcPBM binding intensity (ln(normalized median fluorescence intensity)); higher = stronger DNA binding
Procedure, shortened: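 Plasmodium falciparum DNA-binding domains carrying a GST tag were expressed in E. coli and applied for 1 h, at about 25 μg on average, to an Agilent 4 × 180k array. The array held primer-extended double-stranded 36-bp intergenic genomic probes together with negative controls, and binding took place in 1× PBS with 1% milk, 0.2 mg/ml BSA, 0.5% salmon testes DNA and 0.03% Triton X-100. An Alexa488 anti-GST antibody detected bound protein, and the array was scanned at 488 nm. Binding intensity is taken as the highest Masliner-normalised natural-log median intensity across replicate spots of either probe orientation.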

In order of rising “gcPBM binding intensity (ln)” value:
1. ATAATAAGAAAAAAAAAAAAAAAAAAAAAAAAAAAA [TGCATGCA_negctrl_site377]  9.59 ± 0.58
2. AAATAATTTATAAATAAATACATTGTTACTTTTTCT [GTGCAC_negctrl_site639]  9.62 ± 0.29
3. TTTTTTTTTTTTTTTGCATGCAGGTTTTTACCCCTT [TGCATGCA_site381]  9.84 ± 0.51
4. TTTTAAAGTTGTGAGCTTCATTTTTATTTATATGTA [CACACA_negctrl_site1505]  9.87 ± 0.057
5. TCTATTAATTAATATACACACATTAGATATAAATAT [CACACA_site7241]  9.945 ± 0.092
6. TACTTTTCATCTTCTTAACACACAAAAAAAAAAAAA [CACACA_site9290]  10.1 ± 0.52
7. ATCATATGTATGGTGGTGCATTATGCATGAATTTTA [GTGCAC_site9798]  10.1 ± 0.18
8. ATAAATTTTTAAACAGCACACATAAATATAATATAT [CACACA_site8691]  10.06 ± 0.064
9. TTGCCCATTTCATTAACACACAAATGTTTATATTCT [CACACA_site4569]  10.17 ± 0.071
10. ATAAAATAATCTTATGCACACCAAAAATTTATATAA [CACACA_site8332]  10.2 ± 0.12
11. TCATACATTTTCCTTGCACACATTTATAATTAATGT [CACACA_site614]  10.5 ± 0.17
12. TAAAAATAATATATTTGTACATATGTGTATACATAA [XGTACX_site741]  10.7 ± 0.38
13. GAGGTCTTTTTTAATGTGCACATATATATATATATA  10.7 ± 0.51
14. TATAAAATATAAATTTGTACATATAAAATATTTTAT [XGTACX_site7462]  10.8 ± 0.53
15. TTCCAAAATTGCACATGTACAAAATTCTCCAATATG [XGTACX_site3419]  10.9 ± 0.62
16. ATATATATAAATATATGTACTAATATATACATATAT [XGTACX_site2289]  11 ± 0.69
17. TTATATATTTATAAATGTACATATAATTTTTTTATA [XGTACX_site4696]  11.1 ± 0.67
18. TAATGCATTTTCGCATGTACATATTTCTCTTTATAT [XGTACX_site8915]  11.1 ± 0.71
19. TATTTTTATAAAAACTGTACATAATAAATAAAAATA [XGTACX_site4743]  11.1 ± 0.62
20. TATTTAATTTTTAAATGTACATATAAAATAATATAT [XGTACX_site2422]  11.2 ± 0.89
21. TTATTGTACTTGCTCGCATGCAATAAAAATATATTA [TGCATGCA_site580]  11.2 ± 1.1
22. TTCGACGAGAGCAAGTGTACTCTTGAATAATTTATA [XGTACX_site7613]  11.3 ± 0.9
23. TTCAATATACATATGTGTACTAAAATAAATAGAAAA [XGTACX_site5708]  11.3 ± 0.83
24. TTATGCATAAAAGGTGGTACTCCGTATATACATTCT [XGTACX_site4354]  11.4 ± 0.65
25. TTGTTATATTACAGTAGTACATTTAAAATCTACTAC [XGTACX_site2620]  11.4 ± 0.93
26. TAATAATAAAAAATACGTACATATTATTTATATATG [XGTACX_site853]  11.4 ± 0.76
27. AATTTTTTAAATGTGTGTACATATTATTTAAATAAT [XGTACX_site5967]  11.5 ± 0.73
28. TTTATATATTTTAGGAGTACATTAAATTATACCTTA [XGTACX_site5600]  11.5 ± 0.89
29. TTATATTTTTTTGAGTGTACTTTTTGTGTAAAATTC [XGTACX_site2155]  11.5 ± 0.84
30. TCAATATAAATTAGTTGTACAGTTTTTTTTAATTAT [XGTACX_site6358]  11.5 ± 0.92
31. ACTTCAAAAATAAACTGTACGTAAAAAAAAAAAAAA [XGTACX_site795]  11.5 ± 1
32. GTAATATTATATAGTTGTACTTTTTTTTTATTATAT [XGTACX_site483]  11.5 ± 1
33. TGTATTATTAATATTTGTACGTAATAATAAAAACAT [XGTACX_site3716]  11.5 ± 1
34. CCCACGTATATTTTGTGTACATAAATAAATAAATAA [XGTACX_site4046]  11.6 ± 0.86
35. ATGTATATATATTTGTGTACATATTTAGGAAATAAA [XGTACX_site2904]  11.6 ± 1
36. TTTATTATTTTTAGGAGTACACAAAATAAAACAAAT [XGTACX_site8841]  11.6 ± 1
37. TATTCGTGCAATAGTAGTACACTTAAAAATTATTCA [XGTACX_site269]  11.6 ± 1.1
38. TAACATAAATTTAGGAGTACACTTTTTATACATACA [XGTACX_site4066]  11.7 ± 1
39. TTTATATATTTTAGGTGTACATAAATTTTTATATAT [XGTACX_site5597]  11.7 ± 1.1
40. AATATCTAAAATGTGTGTACATAATATTTTTAATAT [XGTACX_site3831]  11.7 ± 1.1
41. GTATTATATTTCAACTGTACGTAAAACTATTAAAAT [XGTACX_site3679]  11.7 ± 1.1
42. AACTGTAATTTTATACGTACATAAATAATATTATAT [XGTACX_site4277]  11.7 ± 0.93
43. TATATATATATAATGTGTACATACTAAATAGAGGAC [XGTACX_site4153]  11.7 ± 1.1
44. ACGTAATAAAATAGTTGTACAACTTTTTATAATATA [XGTACX_site4393]  11.8 ± 1.1
